Screening data: PubChem, National Center for Advancing Translational Sciences (NCATS)
KCNH2 3.1 block – qHTS for Inhibitors of KCHN2 3.1: Mutant qHTS; 340,000 tested, 0.95% active; activity change, % (tested at about 1.8 µM); AID 720553, 2013; U2OS KCNH2 3.1, thallium flux FluxOr; active compounds read low; Potassium voltage-gated channel subfamily H member 2, brain isoform KCNH2 3.1 (human);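 active = maximum activity change below -70%; inconclusive = maximum activity change from -70% to -50%; inactive = maximum activity change above -50%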;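 also: thallium influx rate constant from kinetic fluorescence after stimulation buffer; % is scaled to controls: 0 for no effect and ±100 for the full control effect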
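Virally transduced U2OS (3.1 isoform, 4 h infection in dark at RT) → overnight 37 C → FluxOr + Red40 in HBSS/HEPES, 45 min → stimulation buffer, 2 min kinetic read → rate constant vs DMSO controls.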
TRPV1 agonist – HTS Assay for Compounds that Act as Agonists of the Vanilloid Receptor 1 | TRPV1-expressing cells, Fluo-8 calcium influx, agonist mode | activation, % at 8.33 µM | 320,000 tested, 0.19% active | AID 540275, 2011; in the data active = activation above about 80%; inconclusive = between about 30% and that limit; also: 0% is about no effect
Target sequence (Q8NER1 whole entry, looked up): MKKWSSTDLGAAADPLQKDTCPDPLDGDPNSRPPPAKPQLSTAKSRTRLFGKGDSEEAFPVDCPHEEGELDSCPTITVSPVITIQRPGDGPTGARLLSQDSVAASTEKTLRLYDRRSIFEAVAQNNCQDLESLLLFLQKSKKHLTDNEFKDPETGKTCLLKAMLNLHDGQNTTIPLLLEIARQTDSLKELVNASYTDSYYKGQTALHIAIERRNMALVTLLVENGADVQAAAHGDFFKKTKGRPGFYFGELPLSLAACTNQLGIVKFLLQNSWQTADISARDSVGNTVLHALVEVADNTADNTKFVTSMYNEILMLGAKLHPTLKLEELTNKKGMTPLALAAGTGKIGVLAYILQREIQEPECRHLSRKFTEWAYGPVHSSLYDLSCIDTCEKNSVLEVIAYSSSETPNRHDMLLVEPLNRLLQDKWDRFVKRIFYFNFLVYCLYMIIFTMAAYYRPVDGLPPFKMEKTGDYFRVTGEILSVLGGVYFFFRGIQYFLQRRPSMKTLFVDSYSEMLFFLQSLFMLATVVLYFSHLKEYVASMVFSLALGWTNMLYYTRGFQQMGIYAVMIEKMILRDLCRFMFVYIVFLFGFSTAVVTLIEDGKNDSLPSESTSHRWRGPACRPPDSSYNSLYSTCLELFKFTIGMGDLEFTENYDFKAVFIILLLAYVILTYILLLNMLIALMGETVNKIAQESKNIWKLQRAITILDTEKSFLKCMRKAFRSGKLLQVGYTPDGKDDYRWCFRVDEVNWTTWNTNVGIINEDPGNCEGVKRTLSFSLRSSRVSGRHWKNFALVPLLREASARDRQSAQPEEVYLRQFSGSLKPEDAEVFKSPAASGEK
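Fluo-8 calcium influx in TRPV1-expressing cells, kinetic read (ex 480/em 520 nm). Compound added and read 3 min for agonist activity, followed by capsaicin at EC20 final and 2 min further read for enhancement.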
TRPV1 potentiator – HTS Assay for Compounds that Act as Potentiators of the Vanilloid Receptor 1. Transient receptor potential cation channel subfamily V member 1 (Homo sapiens), Q8NER1. TRPV1-expressing cells, Fluo-8 calcium influx, capsaicin EC20 potentiation. potentiation, % at 8.33 µM. 320,000 tested, 0.02% active. AID 540277, 2011; in the data active = potentiation above about 80%; inconclusive = between about 30% and that limit; also: 0% is about no effect
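Cells expressing TRPV1 were dye-loaded with Fluo-8 and read kinetically: 10 s baseline, 3 min after compound (agonist portion), then 2 min after EC20 capsaicin (allosteric enhancer portion). Calcium-bound dye fluorescence at 480/520 nm.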
ClpP mod – qHTS Assay for Activators of ClpP; 340,000 tested, 1.9% active; purified B. subtilis ClpP, FRET peptide cleavage, 20 min; AID 651965, 2013; Potency, µM (top dose mostly 57.5 µM), without a hit: at the top dose activity change, negative = active; ATP-dependent Clp protease proteolytic subunit (Bacillus subtilis (strain 168)), P80244; active = well fitted falling curve with a large enough effect; inconclusive = small, poorly fitted or top-dose-only effect; inactive = no such curve, though single readings can be large or run the other way; also: potency is read from the fitted curve at half-maximal effect; the source files actives as falling curves though it sought activators and does not explain the sign; nearly all actives have a fitted effect of over 65% in size
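FRET quenching reversal measured ClpP activation: 10 microg/mL B. subtilis ClpP at pH 8 with the FRET-FV decapeptide, read at 430 nm after 320 nm excitation. The 20-min minus 0-min signal was scaled between DMSO/no-enzyme wells and ADEP (5.8 microM final).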
hERG WT inh – qHTS for Inhibitors of KCHN2 3.1: Wildtype qHTS; activity change, % at 1.84 µM; Voltage-gated inwardly rectifying potassium channel KCNH2 (Homo sapiens), Q12809; 340,000 tested, 0.37% active; U2OS, BacMam KCNH2, thallium flux FluxOr; active compounds read low;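 active = maximum activity change below -70%; inconclusive = maximum activity change between -70% and -50%; inactive = maximum activity change above -50%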; also: % is scaled to controls: 0 for no effect and ±100 for the full control effect
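U2OS cells were transduced with wild-type KCNH2 virus (2.03 x 10^8 / mL) for 4 h at room temperature, then cultured overnight at 37 C. Thallium flux was read with FluxOr dye. Rate constants were normalized to DMSO controls.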
p53 reactivator – qHTS assay for re-activators of p53 using a Luc reporter. 320,000 tested, 0.063% active. Potency, µM (titrated, usually from 92.2 µM), without a hit: top-dose activity change, positive = activation, actives largely listed as activators. H1299 p53-A138V BP100-luciferase reporter, luminescence, 24 h; active = well fitted activation curve with a large enough effect; inconclusive = small, poorly fitted or top-dose-only effect; inactive = no such curve, though single readings can be large or run the other way; also: potency is read from the fitted curve at half-maximal effect; % of control where 0% means no effect; nearly all actives have a fitted effect of over 45% in size
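p53-null H1299 cells stably carrying temperature-sensitive p53-A138V and a BP100-luciferase reporter were pinned with compounds (4-point, 1:5 series) and held 24 hrs at 37 deg C. Luminescence was read 10 min after detection reagent.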
The depositor's hits bear a star; ? = inconclusive; . = no result shown. Sampled rows, rich in hits. Any-hit rate of the full collection: about 2.6%.

SMILES	KCNH2 3.1 block	TRPV1 agonist	TRPV1 potentiator	ClpP mod	hERG WT inh	p53 reactivator
CN(C)c1ccc(/C=C/c2c3c(nc4ccccc24)CCCC3)cc1	.	.	.	-1.1%	.	.
Cc1ccccc1C(=O)/C=C1/SCC(=O)N1C	-82.4*	0.9	-3.5	1.5%	-8.2	0.8%
COC(=O)c1c(NC(=O)C(=O)N2CCOCC2)sc2c1CCCC2	23.2	87.4*	-26.9	-1.3%	4.4	-4.6%
O=C(CNc1cccc(S(=O)(=O)N2CCOCC2)c1)Nc1cccc(Br)c1	-8.8	2.4	?	28.2µM*	2.2	-7.3%
CCOC(=O)Nc1c(C(=O)OC)[nH]c2cc(OC)ccc12	-1.8	?	-14.8	?	-24.4	-8.0%
COc1ccc(-c2sc3ccc(N4CCOCC4)cc3c2C#CC2(O)CCCCC2)cc1	.	.	.	25.1µM*	.	-0.6%
O=C1CCC(OCc2ccccc2)CCN1[C@H](CSc1ccccc1)Cc1ccccc1 (some centres not stated)	.	.	.	-1.2%	.	.
COc1ccc(CNC(=O)c2cccc(-c3ccc(C)c4ccccc34)n2)cc1	-21.8	-8.2	-7.3	25.1µM*	-4.0	-0.6%
CC(=O)c1ccc(-c2c(CCO)sc3ccccc23)cc1	.	.	.	2.3%	.	.
CCCNC(=O)c1ccc(N2CCC3(CC2)CC(c2cccc(Br)c2)=NO3)c([N+](=O)[O-])c1	-79.7*	2.6	14.6	1.1%	-129.5*	2.6%
COc1cccc(/C=C/c2nc3ccccc3nc2/C=C/c2cccc(OC)c2OC)c1OC	.	.	.	-2.0%	.	.
Cc1ccc(CCNC(=O)c2cc3cc4cc(C)ccc4nc3s2)cc1	.	.	.	0.7%	.	.
Cc1cccc(CN2CCCC(C(=O)Nc3ccccc3Oc3cccnc3)C2)c1 (configuration not stated)	6.0	27.1	-15.8	0.7%	31.9	4.3%
CN(c1ccc(Br)cc1)S(=O)(=O)c1ccc2[nH]cc(C(=O)NCCN3CCOCC3)c(=O)c2c1	2.6	-0.4	-2.2	-17.6%	-0.4	12.8%
Cc1cc(N2CCN(C)CC2)nc2ccc(NC(=S)NCCC(C)C)cc12	-3.3	-2.3	16.9	-29.4%	2.8	0.0%
CCC1CCC(N2CCN(c3ccc([N+](=O)[O-])cc3)CC2)CC1 (configuration not stated)	-101.0*	-10.1	-1.5	.	-123.5*	-6.4%
CCOC(=O)Cc1c(C)nc2c(-c3ccccc3)c(-c3ccccc3)[nH]n2c1=O	12.4	5.2	0.2	22.4µM*	-13.2	4.3%
COc1cc2c(=O)n(Cc3ccccc3)c(=O)n(CC(=O)NCc3ccco3)c2cc1OC	1.9	-2.5	4.4	15.8µM*	8.0	-2.8%
O=C1c2cccc3cccc(c23)C(=O)N1CC1CCN(S(=O)(=O)c2ccc(F)cc2)CC1	-19.1	0.2	-4.0	12.6µM*	-7.9	-9.7%
Cc1cc(N2CCOCC2)nc2ccc(NC(=S)NCCC(C)C)cc12	-87.9*	3.5	16.5	3.1%	8.6	-0.6%
CCNc1nc(NCC)nc(N(C#N)CCOc2ccccc2)n1	17.4	5.8	2.5	-1.4%	-5.4	-2.8%
COC(=O)c1ccccc1NC(=O)CSc1nc2ccccc2nc1Cc1ccc(F)cc1	.	.	.	0.8%	.	.
O=C(c1cnc(N2CCCCC2)c2ccccc12)N1CCN(c2cccc(Cl)c2)CC1	.	.	.	28.2µM*	.	.
Cc1cc(C)cc(OC(C)c2ccnc3nc(/N=C/N(C)C)nn23)c1 (configuration not stated)	11.0	10.2	-7.6	28.2µM*	-5.2	-0.6%
CCCc1nc2ccc(C(=O)OC)cn2c1Cc1ccc(C)cc1	.	.	.	-22.2%	.	.
